# Compounds with a hit are over-represented: about 8.7% of the library has one in this group of screens.
# Sfp PPTase inh – Sfp phosphopantetheinyl transferase inhibition. Q9F4F7. Biochemical Sfp PPTase activity, qHTS. Potency, µM, for inactives: largest response in the series, negative = inhibition, usual class: inhibitors. 310,000 tested, 3.5% active. AID 1490;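 note: the enzyme is Sfp with the accession as filed and its product quenches rhodamine fluorescence; 0% = enzyme reaction without inhibitor and -100% = no enzyme wells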
#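 Fluorescence-quenching assay: 15 nM Sfp-PPTase preincubated 15 min at room temperature with compound, then 5 uM rhodamine-CoA and 12.5 uM BHQ-2-labelled YbbR peptide added. Fluorescence (ex 525/em 598 nm) read at start and after 30 min; difference gives rate.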
# ALOX12 inh – blocks human arachidonate 12S-lipoxygenase; purified 12hLO, xylenol orange hydroperoxide absorbance; Potency, µM (doses to about 108 µM), inactives show at the highest dose activity change, negative = inhibition, hits mostly inhibitors; 580,000 tested, 1.1% active; note: % is set by controls: 0 for no effect and ±100 for the full control effect
#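 Purified human 12hLO (150 nM final) in 25 mM Hepes, 0.01% Triton X-100, pH 7.0 was preincubated 15 min at room temperature with compound. Then 40 uM arachidonic acid was added, 30 min. Hydroperoxide was read by Fe-XO absorbance ratio 573/405 nm.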
# JMJD2A Tudor – inhibitors of human JMJD2A Tudor domain; O75164; AlphaScreen JMJD2A-Tudor / H3K4me3 peptide binding; Potency, µM (series often up to 114 µM), inactives show top-dose activity change, negative = inhibition, most hits filed as inhibitors; 390,000 tested, 4.4% active; AID 504339; note: % is set by controls: 0 for no effect and ±100 for the full control effect; nearly all actives have a fitted effect of over 50% in size
# Target sequence (O75164 whole entry, looked up, the tested form may be a part): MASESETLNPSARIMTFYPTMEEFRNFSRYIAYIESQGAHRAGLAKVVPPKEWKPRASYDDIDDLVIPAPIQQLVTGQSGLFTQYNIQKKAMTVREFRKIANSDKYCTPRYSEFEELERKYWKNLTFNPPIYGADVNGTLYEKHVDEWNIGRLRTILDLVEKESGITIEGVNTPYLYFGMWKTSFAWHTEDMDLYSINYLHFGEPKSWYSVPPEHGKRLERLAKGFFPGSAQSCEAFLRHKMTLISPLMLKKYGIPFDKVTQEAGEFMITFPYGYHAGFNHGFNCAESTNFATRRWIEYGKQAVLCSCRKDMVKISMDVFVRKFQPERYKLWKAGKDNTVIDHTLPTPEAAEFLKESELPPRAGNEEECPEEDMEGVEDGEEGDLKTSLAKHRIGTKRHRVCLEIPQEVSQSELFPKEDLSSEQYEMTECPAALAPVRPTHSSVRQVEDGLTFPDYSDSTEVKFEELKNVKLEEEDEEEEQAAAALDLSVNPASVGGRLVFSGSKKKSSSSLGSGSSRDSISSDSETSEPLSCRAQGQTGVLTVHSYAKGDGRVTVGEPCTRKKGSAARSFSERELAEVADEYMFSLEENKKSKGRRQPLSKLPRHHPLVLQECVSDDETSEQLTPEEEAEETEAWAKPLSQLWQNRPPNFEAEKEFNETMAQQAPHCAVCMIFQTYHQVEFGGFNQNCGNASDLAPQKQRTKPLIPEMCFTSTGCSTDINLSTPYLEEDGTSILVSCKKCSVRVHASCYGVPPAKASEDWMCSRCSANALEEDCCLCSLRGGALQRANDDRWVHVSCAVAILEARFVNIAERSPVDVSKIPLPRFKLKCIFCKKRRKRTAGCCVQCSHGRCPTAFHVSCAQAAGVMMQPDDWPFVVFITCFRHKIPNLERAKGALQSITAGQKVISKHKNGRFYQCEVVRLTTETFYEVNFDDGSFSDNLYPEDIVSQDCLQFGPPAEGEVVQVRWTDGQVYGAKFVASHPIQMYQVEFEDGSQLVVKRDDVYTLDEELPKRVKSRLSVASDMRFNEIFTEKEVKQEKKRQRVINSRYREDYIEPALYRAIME
# G9a inh – inhibitors of human histone lysine methyltransferase G9a | G9a H3K9 monomethylation, AlphaScreen, 2 h | Q96KQ7 | 350,000 tested, 8.8% active | Potency, µM (doses to about 102 µM), for the others: top-dose activity, negative = inhibition, hits mostly inhibitors; note: % is set by controls: 0 for no effect and ±100 for the full control effect; nearly all actives have a fitted effect of over 75% in size
#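 Readings reflect AlphaScreen signal from monomethyl-H3K9 antibody detection. HMT at 20 nM; substrate b-H3K9 500 nM; cofactor SAM 20 uM; 2 h RT reaction; compounds tested as titrations in qHTS with 15 min preincubation.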
# BAZ2B block – blocks human BAZ2B; 360,000 tested, 4.4% active; AID 504333; Potency, µM (series often up to 114 µM), inactives show at the top dose activity change, negative = inhibition, actives largely listed as inhibitors; Q9UIF8; AlphaScreen BAZ2B-H3K14Ac peptide displacement; note: % is set by controls: 0 for no effect and ±100 for the full control effect; nearly all actives have a fitted effect of over 60% in size
#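 BAZ2B (50 nM) with biotin-H3(5-23)K14Ac peptide (50 nM) in PBS pH 7.4, 0.01% Tween-20, preformed 30 min, then compound 30 min at room temperature; top concentration 110uM. AlphaScreen streptavidin donor/nickel chelate acceptor beads (10 ug/mL final), 20 min dark, signal read.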
# HP1b binding inh – blocks HP1-beta chromodomain binding to methylated histone tails | 390,000 tested, 0.56% active | Potency, µM (highest dose often 114 µM), without a hit: at the highest dose activity change, negative = inhibition, actives largely listed as inhibitors | AlphaScreen HP1-beta / biotin-H3K9me3 peptide binding | AID 540317; note: nearly all actives have a fitted effect of over 70% in size
#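 AlphaScreen: HP1-beta (50 nM) preformed 30 min with biotin-H3(1-18)K9me3 peptide (50 nM) in PBS pH 7.4, 0.01% Tween-20. Compound added for 30 min at RT, then streptavidin donor/nickel chelate acceptor beads (10 ug/mL) for 30 min.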
# * marks the source's active call; other numbers are inactive results; ? = inconclusive; nt = not tested or not shown; [ ] = dose if it differs, or a comment. Calls come from the whole dose curve; as a rule, active = well fitted curve in the direction sought with a large enough effect; inconclusive = small, poorly fitted or top-dose-only effect, or another doubt; inactive = no such curve, though single readings can be large; an effect the other way counts as inactive or inconclusive. Potency is the fitted concentration of half-maximal effect.
SMILES,Sfp PPTase inh,ALOX12 inh,JMJD2A Tudor,G9a inh,BAZ2B block,HP1b binding inh
O=C(O)c1ccc2c3c(cccc13)C(=O)N(c1ccccc1)C2=O,5.5%,-27.6%,?,20µM*,56.2µM*,?
CCOC(=O)c1c(NC(=O)C2CCCO2)sc(C(N)=O)c1C (stereo unspecified),-0.5%,19.5%,-14.4%,?,-33.0%,20.8%
CCN(Cc1cc2cc(C)ccc2[nH]c1=O)S(C)(=O)=O,nt,-0.6%,nt,nt,nt,nt
Cc1cccc(N2C(=O)C(O)=C(C(=O)c3cccs3)C2c2ccc(C(C)C)cc2)n1 (stereo unspecified),3.9%,?,-25.3%,?,-32.2%,5.2%
Clc1ccc(-c2csc(Nc3cccnc3)n2)cc1,-4.9%,-56.9%,-2.8%,?,-15.2%,33.0%
O=C1c2ccccc2CN1C1CCN(CC2CC2)CC1,nt,5.6%[12.5 µM],nt,nt,nt,nt
CC1=CC(=O)C(C(C)C)=CC1=NC(=O)c1ccc(C)cc1,10µM*,?,50.1µM*,8.91µM*,39.8µM*,22.4µM*
CCNC(=O)[C@@H]1C[C@H](NC(=O)c2ccn(CC)n2)CN1C1CCOCC1,nt,-9.4%,nt,nt,nt,nt
CCN1CCSc2ccc(C(=O)NCc3ccccc3C)cc21,-7.6%,?,?,70.8µM*,?,5.3%
CN(C)c1ccc(C2(c3ccc(N(C)C)cc3)OC(=O)c3cc(N)ccc32)cc1,-3.6%,?,28.2µM*,16.3%[2.33 µM],17.8µM*,15.8µM*
N#CC1=C(N)Oc2nc[nH]c(=O)c2C1c1ccc2c(c1)OCO2 (stereo unspecified),nt,-29.0%,nt,nt,nt,nt
CN(CC(=O)Nc1cccc(F)c1)C(=O)c1cc(-c2cccs2)nn1-c1ccccc1,nt,-27.3%,-23.4%,50.1µM*,?,14.3%
CC(=O)Nc1ccc(C(=O)CSc2nnc(-c3ccccc3F)n2CCc2ccccc2)cc1,nt,1.2%,-31.9%,nt,nt,1.7%[57 µM]
Cc1cnc(CNc2cc(-c3ccc(C(=O)N(C)C)cc3)ncn2)cn1,-12.8%,?,nt,12.5%[0.501 µM],nt,nt
[O-]/C(=C(\C(=S)Nc1cccc2ccccc12)[n+]1cccc(CO)c1)c1ccc(Cl)s1,-21.1%,?,?,39.8µM*,31.6µM*,-26.1%
Nc1c(C(=O)N2CCOCC2)sc2nc(N3CCOCC3)c3c(c12)CCCC3,10µM*,39.8µM*,?,10µM*,-13.8%,5.1%
CCc1ccc(-c2cn3c(n2)sc2cc(C(=O)NCCCc4ccccc4)ccc23)cc1,nt,-15.1%,-25.7%,-0.8%[59 µM],-4.8%,23.8%
C=CCOc1ccccc1CN1CCC(CO)(CCOc2ccccc2)CC1,0.6%,5.4%,-14.4%,6.5%,-0.9%,41.6%
COc1ccc(-c2csc(NC(=O)CSCC(=O)Nc3cc(C)on3)n2)cc1OC,nt,-6.5%,-22.4%,39.8µM*,-6.2%,-8.9%
COc1ccc(NC(=O)Cn2c(N(C)Cc3ccccc3)nc(C)cc2=O)cc1,nt,2.0%,nt,nt,nt,nt
O=C(COC(=O)c1ccc([N+](=O)[O-])cc1)NC12CC3CC(CC(C3)C1)C2,nt,2.1%,-2.9%,nt,nt,22.3%
O=C(Nc1ccc(CC(=O)N2CCOCC2)cc1)c1cc(Cl)ccc1Cl,nt,38.5%,nt,nt,nt,nt
CC(C)N=c1cc2n(-c3ccc(Cl)cc3)c3ccccc3nc-2cc1Nc1ccc(Cl)cc1,?,-11.7%,7.08µM*,2.51µM*,nt,4.47µM*
CCCCCCn1cc(C(=O)O)c(=O)c2cc(F)c(N3CCN(C)CC3)cc21,11.7%,nt,-11.2%,nt,10.9%,7.3%
CN(Cc1nc2ccccc2[nH]1)C(=O)C1CCC(=O)N(CCc2cccc(F)c2)C1 (stereo unspecified),16.0%,5.0%,-10.9%,-5.4%,-13.5%,7.2%
SMILES,Sfp PPTase inh,ALOX12 inh,JMJD2A Tudor,G9a inh,BAZ2B block,HP1b binding inh
Cc1ccc(C(=O)C2=C(O)C(=O)N(c3ncccn3)C2c2ccc(F)cc2)o1 (stereo unspecified),8.8%,38.3%,-13.0%,?,?,24.0%
NC(=O)CSc1nnc(-c2ccc(S(=O)(=O)N3CCCC3)cc2)o1,1.2%,14.0%,-8.7%,11.2µM*,-0.4%,37.6%
CN(Cc1ccccc1)C(=O)COC(=O)c1cc(S(=O)(=O)N(C)C)ccc1N1CCCC1,nt,-12.8%,-11.9%,50.1µM*,-18.8%,21.9%
CN(C)CCNC(=O)c1ccc2c(c1)NC(=O)c1ccccc1S2,-0.4%,-0.5%,-10.4%,44.7µM*,-7.6%,10.0%
CCOc1ccccc1N1CCN(Cc2ccco2)CC1,3.2%,?,3.55µM*,-6.0%[12.7 µM],50.1µM*,?
COC(=O)[C@@H]1Cc2ncn(C)c2CN1S(=O)(=O)c1ccc(F)cc1,nt,56.2µM*,nt,nt,nt,nt
c1cncc(CN2CCN(Cc3c[nH]c4ccccc34)CC2)c1,nt,0.316µM*,nt,nt,nt,nt
CNC(=O)[C@@H](C1CC1)N1CCC[C@H]1C(=O)NCc1ccccn1,nt,105.6%[176 µM],nt,nt,nt,nt
Cc1ccc(/C=N\NC(=O)c2csnn2)cc1,10µM*,0.0%,-8.9%[11.4 µM],nt,7.8%,-11.0%
CCN(CC)C(=O)Cc1cccn1-c1ccc(Cl)cc1,nt,-18.2%,nt,nt,nt,nt
COc1ccc2nc(C)c(C(=O)OCC(=O)NCC3CCCO3)cc2c1 (stereo unspecified),nt,-18.0%,nt,nt,nt,nt
CC(=O)Nc1ccc(-c2nnc(SCc3ccc(C)cc3)n2C)cc1,-6.8%,?,-11.5%,5.01µM*,4.3%,29.7%
O=Cc1ccc(-c2ccc(Br)cc2Cl)o1,nt,39.8%,nt,nt,nt,nt
CC(C)(O)C#Cc1ccccc1C(=O)NC(CC(=O)O)c1ccccc1 (stereo unspecified),nt,55.2%,nt,nt,nt,nt
C/C(=N/NC(=O)c1ccc(C)s1)c1cccnc1,-23.3%,?,35.5µM*,?,-29.1%,24.0%
COc1cc(C)c(NC(=O)c2ccc3c(c2)NC(=O)CCS3)cc1OC,nt,-29.7%,nt,nt,nt,nt
Cc1ccc(/C=c2/sc3n(c2=O)CCCN=3)o1,20µM*,-15.8%,-12.8%,8.91µM*,-6.7%,26.4%
C[C@@H](C(=O)NC1CCN(Cc2ccccc2)CC1)N1C(=O)N2CCc3c([nH]c4ccccc34)[C@@]2(C)C1=O,4.5%,-5.3%,?,-17.5%,?,-11.1%
Cc1cc(=O)n2cccc(O)c2n1,56.2µM*,-11.4%,?,nt,12.6µM*,-8.9%
CN1CCCN(Cc2ccccc2C(F)(F)F)CC1,-28.2%,?,0.708µM*,?,50.1µM*,?
